An excerpt weighted towards active compounds, which were near 1.6% of everything screened.
dFosB act: activators of mouse delta FosB homodimer | activation, % at 25 µM | purified delta FosB, TAMRA-CDK5 oligo fluorescence polarization; percent of positive-control signal above neutral wells | P13346 | hit rate 0.99% among 340,000;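 active means mean activation above about 17%, with every replicate also reaching it, limit read from the data, passing the limit was not always enough; inconclusive means only one of the two conditions met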
A1 inh: inhibitors of the anti-apoptotic protein A1, read as caspase activation | MEF A1-2A-BIM cells, Caspase-Glo 3/7 luminescence, 3 h; percent of clofoctol response, vehicle zero | caspase activation, % (concentration not given with the values) | hit rate 0.066% among 330,000 | AID 2462;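 active means over half of replicate activation scores above 10%, or exactly half above 10 with the replicate mean above 10; inconclusive means replicate mean below 10 yet half the replicates above 10; inactive means over half of replicates below 10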
Beta2AR agonist: human beta-2 adrenergic receptor agonism by FAP; Am2.2-beta2AR cells, FAP receptor internalization, flow cytometry; response, % (test concentration not listed); hit rate 0.43% among 340,000; AID 504454;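 active means response above a set limit, near 3 SD of response in nonfluorescent compounds, cut at about 42% in these data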
Target sequence (P07550 whole entry, looked up): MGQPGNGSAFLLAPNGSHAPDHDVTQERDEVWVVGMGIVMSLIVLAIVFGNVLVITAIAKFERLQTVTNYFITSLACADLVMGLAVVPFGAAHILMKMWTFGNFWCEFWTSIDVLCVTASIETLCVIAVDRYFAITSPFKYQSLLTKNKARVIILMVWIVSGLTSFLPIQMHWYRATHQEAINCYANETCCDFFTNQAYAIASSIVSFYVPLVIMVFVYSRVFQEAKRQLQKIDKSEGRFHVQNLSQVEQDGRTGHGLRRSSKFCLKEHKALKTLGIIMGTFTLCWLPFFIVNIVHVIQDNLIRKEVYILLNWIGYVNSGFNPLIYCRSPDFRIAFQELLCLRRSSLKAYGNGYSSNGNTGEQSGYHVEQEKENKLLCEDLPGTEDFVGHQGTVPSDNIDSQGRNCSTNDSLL
Dyrk1A ADPGlo: Dyrk1A (rat) kinase inhibition; ADP-Glo luminescence, NFATc1 peptide; inhibition, % at 12.5 µM; hit rate 0.43% among 310,000; in the data active means inhibition above about 50%
Numbers stand for hits.

For Oc1ccc(CCNc2c3ccccc3nc3ccccc23)cc1O the results were dFosB act 71, A1 inh inactive, Beta2AR agonist inactive and Dyrk1A ADPGlo inactive.
Screening O=[N+]([O-])c1c(Nc2ccccc2O)cc(Cl)c2nonc12 returned dFosB act inactive, A1 inh inactive, Beta2AR agonist 105 and Dyrk1A ADPGlo inactive.
Screening O=C(Nc1ccc2oc(-c3ccccc3)nc2c1)c1ccccc1F returned dFosB act inactive, A1 inh inactive, Beta2AR agonist inactive and Dyrk1A ADPGlo inactive.
For Cc1ccc(/C=N/NC(=O)c2nnn(-c3nonc3N)c2CN(C)C2CCCCC2)cc1 the results were dFosB act inactive, A1 inh inactive, Beta2AR agonist inactive and Dyrk1A ADPGlo inactive.
For COc1cc2c(cc1OC)CN(c1nc(-c3cccnc3)nc3ccccc13)CC2 the results were dFosB act 34, A1 inh inactive, Beta2AR agonist inactive and Dyrk1A ADPGlo inactive.
C[C@@]12C(=O)Nc3ccc(Cl)cc3C(=O)N1[C@H]1c3cc(Br)ccc3OC[C@@H]1[C@@H]2c1ccccc1 was read as dFosB act inactive, A1 inh inactive, Beta2AR agonist inactive and Dyrk1A ADPGlo inactive.
For Cc1c(C(=O)N/N=C/c2cccnc2)sc(=S)n1C the results were dFosB act inactive, A1 inh inactive, Beta2AR agonist 42 and Dyrk1A ADPGlo inactive.
CCOc1cc(NC(=S)NCC2CCCO2)c(OCC)cc1NC(=O)c1cccc(C)c1 (stereo not drawn) was read as dFosB act inactive, A1 inh inactive, Beta2AR agonist 47 and Dyrk1A ADPGlo inactive.
COc1cc(/C=C2\C(=N)N3N=C(S(C)(=O)=O)SC3=NC2=O)ccc1OS(=O)(=O)c1ccc(C)cc1 was read as dFosB act inactive, A1 inh inactive, Beta2AR agonist inactive and Dyrk1A ADPGlo inactive.
Screening Cc1[nH]n(-c2ccccc2)c(=O)c1C=Nc1ccc(S(=O)(=O)N=C(N)N)cc1 returned dFosB act 26, A1 inh inactive, Beta2AR agonist inactive and Dyrk1A ADPGlo inactive.
For Cn1c(CCNC(=O)c2ccco2)nc2cc(NC(=O)c3ccccc3Cl)ccc21 the results were dFosB act inactive, A1 inh inactive, Beta2AR agonist inactive and Dyrk1A ADPGlo inactive.
For c1ccc(-c2nc3c4ccccc4ccn3c2CN2CCOCC2)cc1 the results were dFosB act inactive, A1 inh inactive, Beta2AR agonist inactive and Dyrk1A ADPGlo inactive.
`COC(=O)Cn1cc(/C=N/NC(=O)COc2cccc3cccnc23)c2ccccc21` gave dFosB act inactive, A1 inh inactive, Beta2AR agonist 48 and Dyrk1A ADPGlo inactive.
COc1ccc2cc3cc(C(=O)NCCC(C)C)oc3nc2c1 was read as dFosB act inactive, A1 inh inactive, Beta2AR agonist inactive and Dyrk1A ADPGlo inactive.
For Cc1noc(C)c1COc1ccc(C(=O)OC(C)C(=O)Nc2ccc(N3CCOCC3)cc2)cc1 (stereo not drawn) the results were dFosB act inactive, A1 inh 5.8, Beta2AR agonist inactive and Dyrk1A ADPGlo inactive.
Screening CN(C)CCCN(C(=O)c1ccc(S(=O)(=O)N2CCc3ccccc3C2)cc1)c1nc2c(F)cc(F)cc2s1 returned dFosB act 37.4, A1 inh inactive, Beta2AR agonist inactive and Dyrk1A ADPGlo inactive.
`Cc1ccc(S(=O)(=O)Nc2ccccc2F)cc1C(=O)N1CCN(c2ccccc2O)CC1` gave dFosB act inactive, A1 inh inactive and Beta2AR agonist inactive.
Cc1cccc(C)c1NC(=O)Cn1nnc(C(=O)Nc2ccc(F)cc2F)c1N was read as dFosB act 46, A1 inh inactive, Beta2AR agonist inactive and Dyrk1A ADPGlo inactive.
COc1ccc(OCc2nc(N)nc(Nc3ccccc3)n2)cc1 was read as dFosB act inactive, A1 inh inactive, Beta2AR agonist inactive and Dyrk1A ADPGlo inactive.
For O=c1ccc2c(o1)/C(=C/C=C(Cl)Cl)CCC2 the results were dFosB act inactive, A1 inh inactive, Beta2AR agonist 53 and Dyrk1A ADPGlo inactive.
`COCCNC(=O)c1cc2c(=O)n(C)c3ccccc3c2n1C` gave dFosB act inactive, A1 inh inactive, Beta2AR agonist inactive and Dyrk1A ADPGlo inactive.
COc1ccc(/C=C2\SC(=O)N(CC(=O)NN3CCN(C)CC3)C2=O)cc1OC was read as dFosB act inactive, A1 inh inactive, Beta2AR agonist inactive and Dyrk1A ADPGlo inactive.
`CC1CC2CCCC(O)=C2C(=O)O1` (stereo not drawn) gave dFosB act inactive, Beta2AR agonist inactive and Dyrk1A ADPGlo inactive.
`COc1ccc(-c2nn(-c3ccccc3)cc2/C=N/N=C(N)N)cc1OC` gave dFosB act 67.9, A1 inh inactive, Beta2AR agonist inactive and Dyrk1A ADPGlo inactive.
For C/C=C(\C)C(=O)OC1[C@H](OC(C)=O)C2(CO)C(CC1(C)C)C1=CCC3C4(C)CCC(O[C@@H]5O[C@H](C(=O)O)[C@@H](O[C@@H]6O[C@H](CO)[C@@H](O)[C@H](O)[C@H]6O)[C@H](O)[C@H]5O[C@H]5O[C@H](CO)[C@@H](O)[C@H](O)[C@H]5O)[C@](C)(CO)C4CCC3(C)[C@]1(C)C[C@H]2O (stereo partly drawn) the results were dFosB act inactive, Beta2AR agonist 61 and Dyrk1A ADPGlo inactive.
`O=C(COC(=O)c1ccc(S(=O)(=O)N2CCCCC2)cc1)NCc1ccccc1` gave dFosB act inactive, A1 inh inactive, Beta2AR agonist inactive and Dyrk1A ADPGlo inactive.
Screening CCCCNS(=O)(=O)c1ccc2nc(-c3cccnc3)cc(C(=O)NCCCN(CC)CC)c2c1 returned A1 inh inactive.
`N#Cc1ccccc1Cn1cc(/C=C/[N+](=O)[O-])c2ccccc21` gave dFosB act inactive, A1 inh inactive, Beta2AR agonist 95 and Dyrk1A ADPGlo inactive.
Screening OCC[C@H]1C[C@H](O)[C@@H](O)[C@]2(CCCc3ccccc3O2)O1 returned dFosB act inactive, A1 inh inactive, Beta2AR agonist inactive and Dyrk1A ADPGlo inactive.
Screening Cc1ccc(C)c(OCC(=O)N(Cc2ccccc2)c2c(N)n(Cc3ccccc3)c(=O)[nH]c2=O)c1 returned dFosB act inactive, Beta2AR agonist inactive and Dyrk1A ADPGlo inactive.
For CC(C)(CC(=O)O)CC(=O)NCc1c(Cl)cccc1Oc1ccccc1 the results were dFosB act inactive, A1 inh inactive and Beta2AR agonist inactive.
Screening Cc1ccc(NC(=O)/C(C#N)=C/c2cn(CC(=O)NCc3ccco3)c3ccccc23)cc1C returned dFosB act 60, A1 inh inconclusive, Beta2AR agonist inactive and Dyrk1A ADPGlo inactive.
COc1cccc(NC(=O)CCNC(=O)C2CCN(S(=O)(=O)c3ccc(F)cc3)CC2)c1 was read as dFosB act inactive, A1 inh inactive, Beta2AR agonist inactive and Dyrk1A ADPGlo inactive.
CC(C)(C)C1CCc2c(C(=O)NNC(=O)/C=C/C(=O)O)csc2C1 (stereo not drawn) was read as dFosB act inactive, A1 inh inactive, Beta2AR agonist 48 and Dyrk1A ADPGlo inactive.
For CN(C)c1ccc(NC(=O)CN2CCc3ccccc3C2)cc1 the results were dFosB act inactive, A1 inh inactive, Beta2AR agonist inactive and Dyrk1A ADPGlo inactive.
Cc1ccc(C(=O)Nn2cnnc2)cc1S(=O)(=O)N1CCOCC1 was read as dFosB act inactive, A1 inh inactive, Beta2AR agonist inactive and Dyrk1A ADPGlo inactive.
Cc1ccc(/C=N/NC(=O)c2nnn(-c3nonc3N)c2CNc2ccccc2)cc1 was read as dFosB act inactive, A1 inh inactive, Beta2AR agonist inactive and Dyrk1A ADPGlo inactive.
